# PubChem BioAssay
# The source made the active and inactive calls.
# Assay: basal CRE-LacZ reporter activity in PC12 – cell-based, unstimulated, primary screen (AID 1145)
# Conditions: no forskolin, luminescence, 4.5 h, higher = more signal, called active from +8 up or from −8 down
row,SMILES,z-score
1,CN(C)C(=O)[C@]1(Cc2ccccc2N=[N+]=[N-])N=C(c2ccc(OCCCO)cc2)O[C@@H]1c1ccccc1,0.69 (inactive)
2,CCCCCC1=C2CNC(CCC)(C(=O)OC)C=C2C(C)C1=O (stereo not given),-0.751 (inactive)
3,COCCOC(=O)N1C(=O)[C@@]2(c3cc(C#CCCO)ccc31)[C@H](C(=O)N1CCc3cc(OC)c(OC)cc3C1)[C@H]1C(=O)O[C@H](c3ccccc3)[C@H](c3ccccc3)N1[C@@H]2c1ccc(O)cc1,-0.815 (inactive)
4,O=C(NCc1ccccc1)[C@@]1(Cc2ccccc2)N=C(c2ccc(OCCCO)cc2)O[C@H]1c1ccccc1,-0.183 (inactive)
5,CC(C)c1ccc(NN2C(C(O)c3cc(C(F)(F)F)cc(C(F)(F)F)c3)C=CC3C(=O)N(c4ccccc4)C(=O)C32)cc1 (stereo not given),-0.322 (inactive)
6,CN1C(=O)[C@]2(Cc3ccccc3)N=C(c3ccc(OCCCO)cc3)O[C@@H]2c2ccccc21,0.456 (inactive)
7,CC(C)(C)OC(=O)CC[C@]1(C(=O)NCC(O)CO)COC(c2ccc(OCCCO)cc2)=N1 (stereo not given in full),-0.412 (inactive)
8,CCOC(=O)C[C@H]1[C@H](OC(=O)c2cc3ccccc3oc2=O)[C@@H](NC(=O)Cc2ccc(OC)cc2)c2cc(OCCCO)ccc2N1C(=O)c1ccccc1,4.1 (inactive)
9,COc1ccc(CCNC(=O)[C@@]2(Sc3ccc(C)cc3)CC(=O)N(C3CCCCC3)[C@@H]2c2ccc(CO)cc2I)cc1,-0.168 (inactive)
10,COc1ccc(C(=O)O[C@H]2CC[C@]3(C)C4=C(CCC3C2(C)C)[C@]2(C)CC[C@H]([C@H](C)CCCC(C)C)[C@@]2(C)CC4)cc1 (stereo not given in full),0.131 (inactive)
11,CCOC(=O)C[C@H]1[C@H](OC(=O)Cc2ccc3c(c2)OCO3)[C@@H](NC(=O)c2ccc3ccccc3c2)c2cc(OCCCO)ccc2N1C(=O)c1ccccc1,4.07 (inactive)
12,CCN(CC)c1ccc(N2CC=CC34O[C@@H]5/C=C\CCCOC(=O)C5[C@H]3C(=O)N(CCO)[C@@H]4C2=O)cc1 (stereo not given in full),0.601 (inactive)
13,C=CCNC(=O)[C@@H]1[C@H]2C(=O)O[C@H](c3ccccc3)[C@H](c3ccccc3)N2[C@H](c2ccccc2OCCO)[C@@]12C(=O)N(C(=O)OCCOC)c1ccc(C#CCNC(N)=O)cc12,-0.199 (inactive)
14,O=C1C[C@]2(c3ccc([N+](=O)[O-])cc3)C(=O)N(CCN3CCOCC3)c3cc(CO)ccc3[C@H]2N1C1CCCCC1,-0.322 (inactive)
15,CN1C(=O)C2C=CC(C(O)C3CC=CCC3)N(NC(=O)OC(C)(C)C)C2C1=O (stereo not given),0.626 (inactive)
16,COCCCNC(=O)C1N=C(c2ccc(OCCCO)cc2)N(c2ccccc2)O1 (stereo not given),-0.207 (inactive)
17,C=C(COC)/C(=C/C[C@H](OC(=O)c1ccncc1)c1ccc(OCCO)cc1)c1cnc2ccccc2c1,6.73 (inactive)
18,C=CC[C@@]1(C(=O)N(C)C)N=C(c2ccc(OCCCO)cc2)O[C@@H]1c1ccccc1N=[N+]=[N-],0.227 (inactive)

row,SMILES,z-score
1,C=CCOC(=O)[C@H]1[C@@H]2C(=O)O[C@@H](c3ccccc3)[C@@H](c3ccccc3)N2[C@@H](c2ccc(OCCOC(=O)[C@@H]3C[C@@H]4C(=O)N[C@@H](CCCC[N+](C)(C)C)C(=O)N4[C@@H]3c3ccc(O)cc3)cc2)[C@]12C(=O)Nc1ccccc12,-1.07 (inactive)
2,O=C1NC(=O)C2C1C=CC(C(O)c1cccc3ccccc13)N2Nc1ccccn1 (stereo not given),-0.522 (inactive)
3,COc1ccc(C(=O)Nc2cccc(CN3C(=O)[C@]4(O[C@H](CCO)[C@@H]([Si](C)(C)c5ccc(OC)cc5)[C@@H]4C)c4ccccc43)c2)cc1,10.9 (active)
4,COC(=O)c1c(CC[C@@H](CO)NC(=O)N2CCC[C@H]2Cn2cc(-c3ccccn3)nn2)oc(C(C)=O)c1C(=O)OC,0.395 (inactive)
5,C=CCN1C(=O)[C@]2(O[C@H](CCO)[C@@H]([Si](C)(C)c3ccc(OC)cc3)[C@@H]2C)c2cc(N3C(=O)c4cccc5cccc3c45)ccc21,23.5 (active)
6,O=C(NCc1ccccc1)[C@@]1(CCS(=O)(=O)c2ccccc2)N=C(c2ccc(OCCCO)cc2)O[C@H]1c1ccccc1,-0.435 (inactive)
7,CC(C)C(=C=CC[C@@H](O)c1ccccc1OCCO)CCO,5.12 (inactive)
8,O=C(NCC(F)(F)F)[C@@H]1c2ccccc2C(=O)N(C2CCCCC2)[C@H]1c1ccc(CO)cc1,0.299 (inactive)
9,CN1C(=O)C2C=CC(C(O)c3cccs3)N(Nc3ccccc3)C2C1=O (stereo not given),0.426 (inactive)
10,COc1cc2c(cc1O)C(C1CC1)N(Cc1cc3c(cc1Br)OCO3)CC2 (stereo not given),0.245 (inactive)
11,COCCOC(=O)N1C(=O)[C@@]2(c3cc(C#CCCO)ccc31)[C@H](c1ccc(OCCO)cc1)N1[C@H](c3ccccc3)[C@H](c3ccccc3)OC(=O)[C@H]1[C@@H]2C(=O)N1CCN(c2ncccn2)CC1,0.334 (inactive)
12,O=C1O[C@H](c2ccccc2)[C@H](c2ccccc2)N2[C@H]1[C@@H](C(=O)NC[C@H](O)c1ccccc1)[C@]1(C(=O)Nc3ccccc31)[C@H]2c1ccc(OCCO)cc1,-0.0784 (inactive)
13,O=C1c2ccccc2[C@](Cc2ccccc2I)(C(=O)NC2CC2)[C@H](c2ccc(CO)cc2)N1C1CCCCC1,0.531 (inactive)
14,CC(=O)NCCCC[C@@H]1NC(=O)[C@@H]2C[C@H](C(=O)NCCCCCCNC(=O)CS)[C@H](c3cccc(OCCO)c3)N2C1=O,0.135 (inactive)
15,COCCOC(=O)N1C(=O)[C@@]2(c3cc(C#CC4=CCCCC4)ccc31)[C@H](C(=O)N1CCc3cc(OC)c(OC)cc3C1)[C@H]1C(=O)O[C@H](c3ccccc3)[C@H](c3ccccc3)N1[C@@H]2c1ccc(OCCO)cc1,-0.475 (inactive)
16,COCCOC(=O)N1C(=O)[C@@]2(c3cc(C#CC4=CCCCC4)ccc31)[C@H](C(=O)Nc1nc3ccccc3s1)[C@H]1C(=O)O[C@H](c3ccccc3)[C@H](c3ccccc3)N1[C@@H]2c1ccccc1OCCO,-0.878 (inactive)
17,COc1ccc(C(O)C2C=CC3C(=O)N(c4ccccc4)C(=O)C3N2Nc2ccc(C(C)C)cc2)cc1OCc1ccccc1 (stereo not given),1.4 (inactive)
